From PubChem BioAssay AID1159580 (chemical genetic matrix, 2015)
Among all 5,500 compounds or so, about 2,000 (36%) were called active. About 18% were inconclusive and are not listed. No stated cut-off is given here; in the data, active means normalized growth mostly below about 0.91 (no sharp cut-off); inconclusive means no clear call, values can overlap the other calls; inactive means mostly above about 0.92. This is one part of the list.

Assay: chemical genetic growth profiling, strain panel (AID 1159580);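 further: tested at 20 µM; growth read once vehicle control cultures reached saturation at 30 °C; 1 = growth at the plate median or of vehicle wells; lower values mean less growth of the strain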
Conditions: growth OD

Measured: normalized growth

N[C@@H](CCC(=O)N[C@@H](CS)C(=O)NCC(=O)O)C(=O)O
inactive: S. cerevisiae deletion strains, locus YKL009W, strain mrt4, active compounds read low 0.954 | S. cerevisiae deletion strains, locus YKL068W, active compounds read low 0.996 | S. cerevisiae deletion strains, locus YKL085W, strain MDH1 (second series), active compounds read low 0.979 | S. cerevisiae deletion strains, locus YKL085W, strain MDH1, active compounds read low 0.979 | S. cerevisiae deletion strains, locus YKL160W, strain elf1, active compounds read low 0.978 | S. cerevisiae deletion strains, locus YKL190W, strain CNB1, active compounds read low 0.993 | S. cerevisiae deletion strains, locus YKR001C, strain vps1, active compounds read low 0.994 | S. cerevisiae deletion strains, locus YKR026C, strain gcn3, active compounds read low 0.987 | S. cerevisiae deletion strains, locus YKR091W, strain srl3, active compounds read low 0.985 | S. cerevisiae deletion strains, locus YLL001W, strain dnm1, active compounds read low 0.963 | S. cerevisiae deletion strains, locus YLL026W, active compounds read low 0.975 | S. cerevisiae deletion strains, locus YLL041C, strain sdh2, active compounds read low 1 | S. cerevisiae deletion strains, locus YLR027C, strain aat2, active compounds read low 0.97 | S. cerevisiae deletion strains, locus YLR039C, strain RIC1, active compounds read low 0.981 | S. cerevisiae deletion strains, locus YLR058C, strain SHM2, active compounds read low 0.996 | S. cerevisiae deletion strains, locus YLR102C, strain apc9, active compounds read low 0.986 | S. cerevisiae deletion strains, locus YLR113W, strain HOG1, active compounds read low 0.97 | S. cerevisiae deletion strains, locus YLR221C, strain rsa3, active compounds read low 1 | S. cerevisiae deletion strains, locus YLR258W, strain gsy2, active compounds read low 1.01 | S. cerevisiae deletion strains, locus YLR262C, strain YPT6 (second series), active compounds read low 1 | S. cerevisiae deletion strains, locus YLR262C, strain YPT6, active compounds read low 0.92 | S. cerevisiae deletion strains, locus YLR268W, strain sec22, active compounds read low 0.983 | S. cerevisiae deletion strains, locus YLR320W, strain mms22, active compounds read low 1.02 | S. cerevisiae deletion strains, locus YLR330W, strain CHS5, active compounds read low 0.999 | S. cerevisiae deletion strains, locus YLR342W, strain FKS1 (second series), active compounds read low 1.03 | S. cerevisiae deletion strains, locus YLR342W, strain FKS1, active compounds read low 0.982 | S. cerevisiae deletion strains, locus YLR357W, strain rsc2, active compounds read low 0.973 | S. cerevisiae deletion strains, locus YLR370C, strain arc18, active compounds read low 0.985 | S. cerevisiae deletion strains, locus YLR371W, strain rom2, active compounds read low 0.979 | S. cerevisiae deletion strains, locus YLR384C, strain iki3, active compounds read low 0.98 | S. cerevisiae deletion strains, locus YLR418C, strain cdc73, active compounds read low 0.98 | S. cerevisiae deletion strains, locus YML016C, strain PPZ1, active compounds read low 1 | S. cerevisiae deletion strains, locus YML032C, strain rad52, active compounds read low 0.989 | S. cerevisiae deletion strains, locus YML120C, strain ndi1, active compounds read low 0.981 | S. cerevisiae deletion strains, locus YML124C, strain tub3, active compounds read low 0.995 | S. cerevisiae deletion strains, locus YMR058W, strain fet3, active compounds read low 0.99 | S. cerevisiae deletion strains, locus YMR078C, strain ctf18, active compounds read low 0.977 | S. cerevisiae deletion strains, locus YMR125W, strain sto1, active compounds read low 1 | S. cerevisiae deletion strains, locus YMR129W, active compounds read low 1 | S. cerevisiae deletion strains, locus YMR205C, strain PFK2, active compounds read low 0.993 | S. cerevisiae deletion strains, locus YMR223W, strain ubp8, active compounds read low 0.985 | S. cerevisiae deletion strains, locus YMR231W, strain pep5, active compounds read low 1.02 | S. cerevisiae deletion strains, locus YMR307W, strain GAS1, active compounds read low 1.12 | S. cerevisiae deletion strains, locus YNL067W, strain RPL9B, active compounds read low 0.969 | S. cerevisiae deletion strains, locus YNL071W, strain lat1, active compounds read low 1.01 | S. cerevisiae deletion strains, locus YNL128W, strain TEP1, active compounds read low 0.963 | S. cerevisiae deletion strains, locus YNL183C, strain NPR1, active compounds read low 0.97 | S. cerevisiae deletion strains, locus YNL209W, strain ssb2, active compounds read low 1.01 | S. cerevisiae deletion strains, locus YNL233W, strain BNI4, active compounds read low 0.989 | S. cerevisiae deletion strains, locus YNL248C, strain rpa49, active compounds read low 1.03 | S. cerevisiae deletion strains, locus YNL250W, strain rad50, active compounds read low 0.987 | S. cerevisiae deletion strains, locus YNL271C, strain bni1, active compounds read low 0.982 | S. cerevisiae deletion strains, locus YNL298W, strain CLA4, active compounds read low 0.986 | S. cerevisiae deletion strains, locus YNL307C, strain MCK1, active compounds read low 0.99 | S. cerevisiae deletion strains, locus YNL322C, strain KRE1 (second series), active compounds read low 0.998 | S. cerevisiae deletion strains, locus YNR049C, strain mso1, active compounds read low 0.996 | S. cerevisiae deletion strains, locus YNR052C, strain pop2, active compounds read low 0.988 | S. cerevisiae deletion strains, locus YOL006C, strain TOP1, active compounds read low 0.986 | S. cerevisiae deletion strains, locus YOL012C, strain htz1 0.759 | S. cerevisiae deletion strains, locus YOL147C, strain pex11, active compounds read low 0.995 | S. cerevisiae deletion strains, locus YOR001W, strain rrp6, active compounds read low 0.971 | S. cerevisiae deletion strains, locus YOR061W, strain CKA2, active compounds read low 0.993 | S. cerevisiae deletion strains, locus YOR069W, strain VPS5, active compounds read low 1 | S. cerevisiae deletion strains, locus YOR070C, strain gyp1, active compounds read low 1.02 | S. cerevisiae deletion strains, locus YOR080W, strain dia2, active compounds read low 0.988 | S. cerevisiae deletion strains, locus YOR083W, strain WHI5, active compounds read low 0.973 | S. cerevisiae deletion strains, locus YOR106W, strain vam3, active compounds read low 0.987 | S. cerevisiae deletion strains, locus YOR136W, strain idh2, active compounds read low 0.993 | S. cerevisiae deletion strains, locus YOR144C, strain elg1, active compounds read low 0.995 | S. cerevisiae deletion strains, locus YOR184W, strain ser1, active compounds read low 0.989 | S. cerevisiae deletion strains, locus YOR231W, strain MKK1, active compounds read low 0.966 | S. cerevisiae deletion strains, locus YOR265W, strain rbl2, active compounds read low 0.996 | S. cerevisiae deletion strains, locus YOR270C, strain vph1, active compounds read low 1.03 | S. cerevisiae deletion strains, locus YOR290C, strain snf2, active compounds read low 1.01 | S. cerevisiae deletion strains, locus YOR316C, strain cot1, active compounds read low 0.998 | S. cerevisiae deletion strains, locus YPL051W, strain arl3, active compounds read low 0.993 | S. cerevisiae deletion strains, locus YPL078C, strain atp4, active compounds read low 0.972 | S. cerevisiae deletion strains, locus YPL106C, strain sse1, active compounds read low 0.985 | S. cerevisiae deletion strains, locus YPL240C, strain hsp82, active compounds read low 1.01 | S. cerevisiae deletion strains, locus YPL241C, strain CIN2, active compounds read low 0.993 | S. cerevisiae deletion strains, locus YPL256C, strain CLN2, active compounds read low 0.913 | S. cerevisiae deletion strains, locus YPR119W, strain clb2, active compounds read low 0.988 | S. cerevisiae deletion strains, locus YPR141C, strain kar3, active compounds read low 0.981 | S. cerevisiae deletion strains, locus YPR163C, strain tif3, active compounds read low 0.996 | S. cerevisiae deletion strains, locus YPR167C, strain met16, active compounds read low 0.98 | S. cerevisiae deletion strains, strain wtn01, active compounds read low 0.984 | S. cerevisiae strains, strain wild type, active compounds read low 0.998
